# Measurements as given in PubChem BioAssay (NCATS).
# Active and inactive are the calls of the source. Calls follow the shape of the dose curve; as a rule, active = well fitted activation curve with a large enough effect; inconclusive = small, poorly fitted or top-dose-only effect, or effect the other way; inactive = flat fitted curve, though single readings scatter.
# Assay: Cellular Toxicity (caspase-3) Renal Proximal Tubule (AID 667);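 also: cells exposed to compound for 16 hours at 37 °C before detection; 0% = DMSO basal and 100% = 10 µM staurosporine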
# Details: renal proximal tubule cells; series mostly up to 91.7 µM; caspase-3 activation: at the top concentration
# Excerpt: NIH Chemical Genomics Center [NCGC]
# NIH Molecular Libraries Screening Centers Network [MLSCN]
# National Institutes of Environmental Health Sciences [NIEHS]
# National Toxicology Program [NTP]
# We have developed a 1536-well cell-based assay for quantitative high throughput screening (qHTS) against a number of cell lines to determine in vitro caspase 3/7 activity of small molecules. This particular assay uses the primary kidney proximal tubule cells freshly isolated from rat.
# NCGC Assay Protocol Summary:
# The Caspase-Glo 3/7 assay (Promega) is a homogeneous method to measure caspase-3 and caspase-7 activities in cultured cells. The quantitation of caspase 3/7 activity is based on the cleavage of a peptide-aminoluciferin substrate. After caspase cleaves the substrate the free aminoluciferin is liberated and serves as the substrate of luciferase, which generates the light. The luminescent signal is proportional to the amount of caspase 3/7 activity present.
# Using the Caspase-Glo 3/7 assay, the amount of caspase 3/7 activity was measured in the rat kidney proximal tubule cells with complete culture medium following compound treatment for 16 hours. The assay was performed in opaque white 1536-well plates. In the screen, staurosporine and doxorubicin were used as positive controls. Library compounds were measured for their ability to cause the activation of caspase 3/7 in the cell line, as reflected by an increase in luminescence signal, in a concentration-dependent manner. Data were normalized to the controls for basal activity (DMSO only) and 100% stimulation (10 uM staurosporine). AC50 values were determined from concentration-response data modeled with the standard Hill equation.
# qHTS protocol for caspase 3/7 assay in rat kidney proximal tubule cells
# [Step] [Parameter] [Value] [Description]
# 1. Reagent; 5 uL; 1000 rat kidney proximal tubule cells/well
# 2. Time; 5 hr; 37 °C incubation
# 4. Controls; 23 nL; doxorubicin 7 pM to 100 uM & staurosporine 1.4 pM to 20 uM
# 5. Time; 16 hr; 37 °C incubation
# 6. Reagent; 5 uL; Caspase-Glo 3/7 reagent
# 7. Time; 1 hr; Room Temperature
# 8. Detection; Luminescence; Viewlux plate reader
# Keywords: caspase 3/7, apoptosis, rat kidney proximal tubule cells, luminescence, NTPHTS, NTPHTS_NCGC, NIEHS, EPA, DSSTox, MLSMR, MLSCN, NIH Roadmap, qHTS, NCGC
SMILES,caspase-3 activation,outcome
c1cc2ccc3cccc4ccc(c1)c2c34,"7.63% [at 91.7 µM, primary cells freshly taken from rat, solvent-only wells 0%, staurosporine 100%] (inactive)",
Nc1ccc(Sc2ccc(N)cc2)cc1,-3.04% (inactive),
O=[N+]([O-])c1cc([N+](=O)[O-])c2ccccc2c1,-8.81% (inactive),
CC(=O)[O][Hg][c]1ccccc1,-18.4% (inactive),
CN(C)[C@@H]1C(=O)C(C(N)=O)=C(O)[C@@]2(O)C(=O)C3=C(O)c4c(O)cccc4[C@@](C)(O)[C@H]3[C@H](O)[C@@H]12,-4.63% (inactive),
Cc1cc(O)ccc1Cl,-9.54% (inactive),
C=CC(=O)NCNC(=O)C=C,-12.4% (inactive),
Nc1ccc([N+](=O)[O-])cc1,11.8% (inactive),
CCCCC(CC)COC(=O)c1ccccc1C(=O)OCC(CC)CCCC (stereo unspecified),11.2% (inactive),
Nc1ccc(Cl)cc1N,-13.9% (inactive),
OCCCBr,-5.16% (inactive),
O=C(O)C(Cl)Cl,0.541% (inactive),
CCCCCCCCc1ccc(O)cc1,7.2% (inactive),
CCCCOC(=O)c1ccccc1C(=O)OCc1ccccc1,-8.39% (inactive),
O=[N+]([O-])c1c2ccccc2cc2ccccc12,1.91% (inactive),
O=S(=O)(c1ccc(Cl)cc1)c1ccc(Cl)cc1,,inactive
O=[N+]([O-])c1c(Cl)c(Cl)cc(Cl)c1Cl,3.1% (inactive),
O=C(O)COc1ccccc1,8.25% (inactive),
CCOCCOC(C)=O,"2.81% [at 91.7 µM, primary cells freshly taken from rat, solvent-only wells 0%, staurosporine 100%] (inactive)",
CCOP(=O)(NC(C)C)Oc1ccc(SC)c(C)c1 (stereo unspecified),13.5% (inactive),
COc1ccc(C(c2ccc(OC)cc2)C(Cl)(Cl)Cl)cc1,,inactive
CC(C)(O)C(=O)Nc1ccc([N+](=O)[O-])c(C(F)(F)F)c1,-13.6% (inactive),
Nc1ccc(Cl)cc1,-5.77% (inactive),
COC(C)(C)CCCC(C)C/C=C/C(C)=C/C(=O)OC(C)C (stereo unspecified),"3.63% [at 91.7 µM, primary cells freshly taken from rat, solvent-only wells 0%, staurosporine 100%] (inactive)",
CN(C)NC(=O)CCC(=O)O,7.93% (inactive),
C1CCC(NC2CCCCC2)CC1,,inactive
